Assay results from ChEMBL document CHEMBL3988442, “University of Dundee, Small-Polar-MMV Screening Library” (2021).
For some of these results: Entries with a potency or affinity are not part of this list.

Key:
Parameters in all cases: scale not given: direction of the effect not stated beside the values
[1] = biological target: Protein translocase subunit SecA (Escherichia coli (strain K12)) (UniProt P10408); assay: Assay to Identify E. coli SecA ATPase Inhibitors; format: functional; settings: 30 µM
[2] = biological target: T1, Ubiquitin-activating enzyme e1, putative (Leishmania donovani (strain BPK282A1)) (UniProt E9BSI1); assay: Leishmania donovani Ubiquitin Activating Enzyme (LdE1); format: functional; settings: 30 µM
T1 sequence (whole entry): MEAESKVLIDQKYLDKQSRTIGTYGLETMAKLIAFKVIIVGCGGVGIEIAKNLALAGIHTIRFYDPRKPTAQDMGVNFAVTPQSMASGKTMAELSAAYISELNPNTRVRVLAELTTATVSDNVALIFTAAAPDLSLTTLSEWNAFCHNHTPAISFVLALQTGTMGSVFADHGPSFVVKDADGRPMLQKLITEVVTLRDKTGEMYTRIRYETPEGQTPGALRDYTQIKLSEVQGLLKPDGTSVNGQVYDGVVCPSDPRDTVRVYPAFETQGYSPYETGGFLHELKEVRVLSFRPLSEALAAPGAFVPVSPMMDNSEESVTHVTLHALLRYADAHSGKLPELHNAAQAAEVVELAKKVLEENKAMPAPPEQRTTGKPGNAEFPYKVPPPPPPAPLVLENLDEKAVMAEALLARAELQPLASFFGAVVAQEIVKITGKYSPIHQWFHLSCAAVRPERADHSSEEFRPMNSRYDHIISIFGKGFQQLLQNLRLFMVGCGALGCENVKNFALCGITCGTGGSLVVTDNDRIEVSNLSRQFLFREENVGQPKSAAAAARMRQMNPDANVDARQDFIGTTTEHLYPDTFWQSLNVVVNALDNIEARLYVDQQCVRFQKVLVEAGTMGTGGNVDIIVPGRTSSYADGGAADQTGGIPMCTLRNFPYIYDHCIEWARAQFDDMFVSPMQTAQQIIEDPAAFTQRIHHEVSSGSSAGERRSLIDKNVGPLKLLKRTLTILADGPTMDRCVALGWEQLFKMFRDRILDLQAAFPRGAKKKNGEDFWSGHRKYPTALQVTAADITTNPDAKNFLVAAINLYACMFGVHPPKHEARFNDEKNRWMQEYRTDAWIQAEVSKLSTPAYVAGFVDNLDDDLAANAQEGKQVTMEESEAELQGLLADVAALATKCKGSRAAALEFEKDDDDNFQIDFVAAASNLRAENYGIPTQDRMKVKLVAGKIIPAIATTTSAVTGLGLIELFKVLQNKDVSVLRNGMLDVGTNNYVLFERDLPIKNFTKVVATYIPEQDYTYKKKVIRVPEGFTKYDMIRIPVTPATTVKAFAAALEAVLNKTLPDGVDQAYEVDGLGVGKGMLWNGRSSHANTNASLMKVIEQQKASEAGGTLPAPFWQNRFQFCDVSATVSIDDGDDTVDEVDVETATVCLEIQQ

[3] = biological target: AMP-activated protein kinase, AMPK (Homo sapiens) (UniProt P54646+O43741+P54619+Q9UGJ0+Q9Y478+Q13131+Q9UGI9); assay: AMP-dependent Kinase enzyme assay. An in vitro enzyme assay that detects ADP turnover that is directly proportional to AMPK activity. This uses naive AMPK that is activated during the assay with MK-8722; format: functional; settings: 30 µM
[4] = biological target: Sialic acid-binding Ig-like lectin 9 (Homo sapiens) (UniProt Q9Y336); assay: Hs-Siglec9 ALPHAscreen SOP 20170721; settings: 10 µM
Trypanosoma cruzi = assay: Trypanosoma cruzi phosphomannomutase and mannose-1-phosphate guanylyltransferase assay; format: functional; settings: 10 µM
[5] = biological target: T2, Arginase-2, mitochondrial (Homo sapiens) (UniProt P78540); assay: in vitro enzyme assay to detect the production of urea directly proportional to the activity of Arginase II; format: functional; settings: 33.3 µM; also: in the data most compounds retested in dose-response had high values
T2 sequence (whole entry): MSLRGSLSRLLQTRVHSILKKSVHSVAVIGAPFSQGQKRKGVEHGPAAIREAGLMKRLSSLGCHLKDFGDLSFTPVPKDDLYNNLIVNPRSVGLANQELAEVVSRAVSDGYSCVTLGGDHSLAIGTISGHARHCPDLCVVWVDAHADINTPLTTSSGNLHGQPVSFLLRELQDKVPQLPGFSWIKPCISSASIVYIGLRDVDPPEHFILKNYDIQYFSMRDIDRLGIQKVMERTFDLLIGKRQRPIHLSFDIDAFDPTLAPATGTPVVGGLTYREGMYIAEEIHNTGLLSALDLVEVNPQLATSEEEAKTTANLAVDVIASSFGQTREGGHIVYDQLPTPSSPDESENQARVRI

[6] = biological target: T3, Proteasome subunit beta (Trypanosoma cruzi) (UniProt O96673); assay: Trypanosoma cruzi proteasome chymotrypsin-like activity (TcProtChymo) assay.; also: in the data most compounds retested in dose-response had high values; format: functional; settings: 9.37 µM
T3 sequence (whole entry): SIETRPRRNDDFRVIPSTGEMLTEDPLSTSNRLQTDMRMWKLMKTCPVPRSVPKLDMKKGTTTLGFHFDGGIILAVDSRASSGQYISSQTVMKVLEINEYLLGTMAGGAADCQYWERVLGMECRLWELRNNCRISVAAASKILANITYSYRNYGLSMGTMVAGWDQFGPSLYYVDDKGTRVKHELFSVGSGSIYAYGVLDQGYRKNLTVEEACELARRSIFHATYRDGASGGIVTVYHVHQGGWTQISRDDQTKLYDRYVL

Homo sapiens = organism: Homo sapiens; assay: To identify inhibition of the IFN signalling (Jak-Stat) pathway via expression of an eGFP reporter gene under the control of an IFN-stimulated response element (ISRE) containing MxA promoter.; format: functional; settings: 30 µM
[7] = biological target: T4, Tyrosyl-tRNA synthetase, putative (Trypanosoma cruzi (strain CL Brener)) (UniProt Q4DSP6); assay: Trypanosoma cruzi tyrosyl tRNA synthetase (TcYRS) _High Tyrosine SOP; format: functional; settings: 30 µM; also: in the data most compounds retested in dose-response had high values
T4 sequence (whole entry): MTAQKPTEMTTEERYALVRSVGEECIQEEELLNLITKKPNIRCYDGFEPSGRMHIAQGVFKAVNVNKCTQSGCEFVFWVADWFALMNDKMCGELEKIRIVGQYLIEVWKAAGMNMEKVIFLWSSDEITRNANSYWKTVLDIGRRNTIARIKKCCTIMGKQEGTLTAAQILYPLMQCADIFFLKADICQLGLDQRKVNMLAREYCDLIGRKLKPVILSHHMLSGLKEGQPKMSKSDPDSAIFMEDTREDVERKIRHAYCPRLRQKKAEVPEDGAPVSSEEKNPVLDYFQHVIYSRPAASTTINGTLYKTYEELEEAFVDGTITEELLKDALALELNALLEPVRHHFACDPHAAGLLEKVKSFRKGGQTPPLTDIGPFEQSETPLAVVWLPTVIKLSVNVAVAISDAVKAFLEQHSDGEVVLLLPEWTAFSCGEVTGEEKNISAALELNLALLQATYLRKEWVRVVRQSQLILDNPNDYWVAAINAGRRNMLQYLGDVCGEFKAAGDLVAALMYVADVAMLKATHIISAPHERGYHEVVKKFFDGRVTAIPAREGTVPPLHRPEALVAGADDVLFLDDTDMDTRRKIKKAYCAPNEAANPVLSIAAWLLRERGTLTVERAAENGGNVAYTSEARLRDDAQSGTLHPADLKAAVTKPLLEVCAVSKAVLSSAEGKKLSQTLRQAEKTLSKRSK

[8] = biological target: T4, Tyrosyl-tRNA synthetase, putative (Trypanosoma cruzi (strain CL Brener)); assay: Trypanosoma cruzi tyrosyl tRNA synthetase (TcYRS) SOP; format: functional; settings: 30 µM
[9] = biological target: Chromo domain-containing protein 1 (Saccharomyces cerevisiae (strain ATCC 204508 / S288c) (Baker's yeast)) (UniProt P32657); assay: ScCHD-1 Enzyme Inhibition Assay; format: functional; settings: 30 µM; also: in the data most compounds retested in dose-response had high values
Sequence of Chromo domain-containing protein 1 (Saccharomyces cerevisiae (strain ATCC 204508 / S288c) (Baker's yeast)) (P32657 whole entry, the tested form may be a part): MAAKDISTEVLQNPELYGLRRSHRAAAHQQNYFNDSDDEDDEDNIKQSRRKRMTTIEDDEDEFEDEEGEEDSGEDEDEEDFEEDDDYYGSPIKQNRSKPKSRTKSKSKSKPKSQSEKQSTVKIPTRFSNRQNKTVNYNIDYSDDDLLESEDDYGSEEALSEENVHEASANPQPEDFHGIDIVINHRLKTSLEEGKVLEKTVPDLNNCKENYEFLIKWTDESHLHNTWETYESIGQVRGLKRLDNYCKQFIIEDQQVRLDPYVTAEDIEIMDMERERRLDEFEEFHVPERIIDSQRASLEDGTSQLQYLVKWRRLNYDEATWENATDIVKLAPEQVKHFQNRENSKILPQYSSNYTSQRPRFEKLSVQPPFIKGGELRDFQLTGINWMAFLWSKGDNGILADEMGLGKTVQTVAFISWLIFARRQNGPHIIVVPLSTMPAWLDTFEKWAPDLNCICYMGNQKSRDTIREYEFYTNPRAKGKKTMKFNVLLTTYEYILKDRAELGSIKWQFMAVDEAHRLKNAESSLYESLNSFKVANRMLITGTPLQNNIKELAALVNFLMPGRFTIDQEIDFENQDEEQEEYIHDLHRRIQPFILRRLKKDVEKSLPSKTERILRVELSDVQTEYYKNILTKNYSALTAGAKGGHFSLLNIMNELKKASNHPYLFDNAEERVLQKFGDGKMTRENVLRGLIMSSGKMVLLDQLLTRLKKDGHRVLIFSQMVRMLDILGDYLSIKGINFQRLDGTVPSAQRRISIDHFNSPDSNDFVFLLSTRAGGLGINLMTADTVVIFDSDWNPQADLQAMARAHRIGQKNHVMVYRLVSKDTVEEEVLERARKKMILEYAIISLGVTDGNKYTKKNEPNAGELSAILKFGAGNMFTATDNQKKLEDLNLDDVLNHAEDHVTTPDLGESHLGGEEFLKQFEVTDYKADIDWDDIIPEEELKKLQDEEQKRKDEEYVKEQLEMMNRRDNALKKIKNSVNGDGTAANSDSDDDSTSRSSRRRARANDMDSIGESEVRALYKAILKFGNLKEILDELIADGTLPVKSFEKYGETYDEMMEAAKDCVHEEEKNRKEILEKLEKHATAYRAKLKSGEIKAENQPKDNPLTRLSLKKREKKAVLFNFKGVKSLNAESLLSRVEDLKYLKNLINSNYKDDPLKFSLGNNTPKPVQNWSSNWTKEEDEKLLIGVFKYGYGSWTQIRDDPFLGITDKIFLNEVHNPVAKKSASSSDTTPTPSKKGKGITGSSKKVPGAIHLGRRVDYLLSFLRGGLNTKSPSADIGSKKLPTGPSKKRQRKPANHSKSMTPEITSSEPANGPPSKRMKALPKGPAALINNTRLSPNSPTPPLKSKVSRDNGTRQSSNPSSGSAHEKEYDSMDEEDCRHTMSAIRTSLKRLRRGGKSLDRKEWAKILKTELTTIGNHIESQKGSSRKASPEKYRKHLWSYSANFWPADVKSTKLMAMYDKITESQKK

Sequence of Protein translocase subunit SecA (Escherichia coli (strain K12)) (P10408 whole entry): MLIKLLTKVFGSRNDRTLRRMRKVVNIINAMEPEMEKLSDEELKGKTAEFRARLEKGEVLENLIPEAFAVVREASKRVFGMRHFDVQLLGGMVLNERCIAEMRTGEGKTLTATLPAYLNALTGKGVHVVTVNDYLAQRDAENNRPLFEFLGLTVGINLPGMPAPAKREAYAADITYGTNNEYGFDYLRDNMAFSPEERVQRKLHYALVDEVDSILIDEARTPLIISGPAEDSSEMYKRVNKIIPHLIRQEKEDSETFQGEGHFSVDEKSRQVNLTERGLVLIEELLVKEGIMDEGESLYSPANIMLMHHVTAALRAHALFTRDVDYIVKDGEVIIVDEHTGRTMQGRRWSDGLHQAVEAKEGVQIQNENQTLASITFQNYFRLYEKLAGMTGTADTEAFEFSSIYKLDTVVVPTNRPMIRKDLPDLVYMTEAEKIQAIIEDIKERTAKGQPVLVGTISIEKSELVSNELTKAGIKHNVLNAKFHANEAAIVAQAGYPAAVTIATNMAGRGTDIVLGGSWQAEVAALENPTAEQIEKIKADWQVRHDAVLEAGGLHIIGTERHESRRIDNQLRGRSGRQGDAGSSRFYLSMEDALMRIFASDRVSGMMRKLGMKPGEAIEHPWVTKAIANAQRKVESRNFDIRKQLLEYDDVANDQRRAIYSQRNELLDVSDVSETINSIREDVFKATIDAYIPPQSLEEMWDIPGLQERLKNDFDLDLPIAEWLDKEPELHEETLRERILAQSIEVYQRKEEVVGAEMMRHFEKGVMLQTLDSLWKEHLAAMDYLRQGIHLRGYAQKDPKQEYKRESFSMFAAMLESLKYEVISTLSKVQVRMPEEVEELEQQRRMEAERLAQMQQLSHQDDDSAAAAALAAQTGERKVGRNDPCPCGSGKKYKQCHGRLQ
Sequence of Sialic acid-binding Ig-like lectin 9 (Homo sapiens) (Q9Y336 whole entry): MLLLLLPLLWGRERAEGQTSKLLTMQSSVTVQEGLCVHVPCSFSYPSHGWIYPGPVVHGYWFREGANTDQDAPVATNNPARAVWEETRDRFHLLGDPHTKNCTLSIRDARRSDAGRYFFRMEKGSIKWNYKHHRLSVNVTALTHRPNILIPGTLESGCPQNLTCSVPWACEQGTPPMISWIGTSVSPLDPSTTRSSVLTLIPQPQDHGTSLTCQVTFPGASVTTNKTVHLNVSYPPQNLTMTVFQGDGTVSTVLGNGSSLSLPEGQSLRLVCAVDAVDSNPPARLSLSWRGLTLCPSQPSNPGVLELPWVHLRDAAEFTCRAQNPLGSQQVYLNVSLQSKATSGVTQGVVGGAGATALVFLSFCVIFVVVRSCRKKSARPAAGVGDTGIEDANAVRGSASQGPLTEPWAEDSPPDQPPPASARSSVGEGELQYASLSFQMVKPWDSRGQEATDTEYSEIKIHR

Compound	Percent Effect [1] [%]	Percent Effect [2] [%]	Percent Effect [3] [%]	Percent Effect [4] [%]	Percent Effect (Trypanosoma cruzi) [%]	Percent Effect [5] [%]	Percent Effect [6] [%]	Percent Effect (Homo sapiens) [%]	Percent Effect [7] [%]	Percent Effect [8] [%]	Percent Effect [9] [%]
COc1cccn(CC(=O)N(C)CCOc2cc(C)cc(C)c2)c1=O	-5.42	8.22	-63.8	11.9	2.98	-12.8	15.2	-0.398	-2.08	3.7	-0.823
O=C(CCNS(=O)(=O)c1ccccc1)NCc1ccoc1	-5.05	5.33	-0.901	7.78	7.11	-0.521	12	12.9	8.2	16.1	-4.93
Cn1cnc(S(=O)(=O)NCCN2CCCCCC2=O)c1Cl	-8.78	5.41	-41.8	6.15	-3.87	-0.802	0.721	17.8	-0.493	-6.17	-8.21
COc1ccc(-c2cc(C3CCCCCN3S(=O)(=O)N(C)C)on2)cc1 (stereo unspecified)	-2.23	-14.9	6.56	-4.82	4.54	-1.16	14.3	12.8	-50.5	-66.2	-12.7
CCn1ccnc1CN1CCN(Cc2ccccn2)CC1C (stereo unspecified)	1.15	5.41	-1.29	3.52	-3.91	5.42	9.04	12.7	8.91	13.4	14
COc1ccc(-c2nc(CN3CCN(CCO)CC3)co2)cc1	-2.39	20.8	-11.9	-1.67	8.8	4.98	15.2	29	5.83	24.4	-9.19
CC(C)c1noc(C(C)N2CCN(Cc3ccsc3)CC2)n1 (stereo unspecified)	-4.95	7.89	-4.06	-4.87	-3.46	3.6	-2.45	-18.3	4.43	3.7	4.12
COc1cccc(CN2CCCCCC2c2cccs2)c1O (stereo unspecified)	-0.394	0	-1.74	-0.0415	-3.65	4.52	15.8	21.7	-1.06	8.97	-5.25
Cc1nn(C)c(C)c1CC(=O)N1CCC(Nc2cccnn2)CC1	-5.77	-13.2	-1.31	-4.49	9.59	-1.92	5.85	9.42	5.39	9.76	-11.7
Cc1nc(CN(C)C2CCN(Cc3ccno3)C2)no1 (stereo unspecified)	-3.58	18.2	-53.5	-23.7	5.19	-7.79	29.4	4.64	3.81	18.8	3.1
CC(C)c1nc(C2CCCN2Cc2ccno2)no1 (stereo unspecified)	-2.76	-2.6	-0.797	8.93	-2.81	2.13	-1.52	14.5	2.91	-2.44	4.2
